Measured values reported in the supplement of paper PMC6378613.

The targets below were run with Cc1ccc(-c2ccc3c(ccc4sc5c(c43)NC[C@@H](C)NC5=O)n2)cn1 (assay: kinase activity remaining relative to vehicle control; higher = less inhibition). Conditions: inhibitor concentration 0.1 µM.
Protocol: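 In vitro radiometric kinase profiling of the MK2 inhibitor PF-3644022 at 0.1, 1 and 10 µM against a panel of kinases (MRC International Centre for Kinase Profiling, Dundee). Read-out is % kinase activity remaining relative to the vehicle control, mean of n=2.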

Chain of UniProt Q9P1W9 (Q9P1W9 whole entry, looked up): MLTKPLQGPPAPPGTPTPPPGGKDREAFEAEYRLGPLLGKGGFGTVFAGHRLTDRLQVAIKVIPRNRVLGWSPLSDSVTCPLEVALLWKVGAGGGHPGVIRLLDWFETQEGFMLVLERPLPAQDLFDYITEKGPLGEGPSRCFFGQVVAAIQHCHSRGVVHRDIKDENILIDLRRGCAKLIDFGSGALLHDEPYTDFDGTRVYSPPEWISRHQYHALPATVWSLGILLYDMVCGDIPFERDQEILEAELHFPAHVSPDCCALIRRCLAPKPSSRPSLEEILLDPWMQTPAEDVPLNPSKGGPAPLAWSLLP
Chain of UniProt Q13233 (Q13233 whole entry, looked up): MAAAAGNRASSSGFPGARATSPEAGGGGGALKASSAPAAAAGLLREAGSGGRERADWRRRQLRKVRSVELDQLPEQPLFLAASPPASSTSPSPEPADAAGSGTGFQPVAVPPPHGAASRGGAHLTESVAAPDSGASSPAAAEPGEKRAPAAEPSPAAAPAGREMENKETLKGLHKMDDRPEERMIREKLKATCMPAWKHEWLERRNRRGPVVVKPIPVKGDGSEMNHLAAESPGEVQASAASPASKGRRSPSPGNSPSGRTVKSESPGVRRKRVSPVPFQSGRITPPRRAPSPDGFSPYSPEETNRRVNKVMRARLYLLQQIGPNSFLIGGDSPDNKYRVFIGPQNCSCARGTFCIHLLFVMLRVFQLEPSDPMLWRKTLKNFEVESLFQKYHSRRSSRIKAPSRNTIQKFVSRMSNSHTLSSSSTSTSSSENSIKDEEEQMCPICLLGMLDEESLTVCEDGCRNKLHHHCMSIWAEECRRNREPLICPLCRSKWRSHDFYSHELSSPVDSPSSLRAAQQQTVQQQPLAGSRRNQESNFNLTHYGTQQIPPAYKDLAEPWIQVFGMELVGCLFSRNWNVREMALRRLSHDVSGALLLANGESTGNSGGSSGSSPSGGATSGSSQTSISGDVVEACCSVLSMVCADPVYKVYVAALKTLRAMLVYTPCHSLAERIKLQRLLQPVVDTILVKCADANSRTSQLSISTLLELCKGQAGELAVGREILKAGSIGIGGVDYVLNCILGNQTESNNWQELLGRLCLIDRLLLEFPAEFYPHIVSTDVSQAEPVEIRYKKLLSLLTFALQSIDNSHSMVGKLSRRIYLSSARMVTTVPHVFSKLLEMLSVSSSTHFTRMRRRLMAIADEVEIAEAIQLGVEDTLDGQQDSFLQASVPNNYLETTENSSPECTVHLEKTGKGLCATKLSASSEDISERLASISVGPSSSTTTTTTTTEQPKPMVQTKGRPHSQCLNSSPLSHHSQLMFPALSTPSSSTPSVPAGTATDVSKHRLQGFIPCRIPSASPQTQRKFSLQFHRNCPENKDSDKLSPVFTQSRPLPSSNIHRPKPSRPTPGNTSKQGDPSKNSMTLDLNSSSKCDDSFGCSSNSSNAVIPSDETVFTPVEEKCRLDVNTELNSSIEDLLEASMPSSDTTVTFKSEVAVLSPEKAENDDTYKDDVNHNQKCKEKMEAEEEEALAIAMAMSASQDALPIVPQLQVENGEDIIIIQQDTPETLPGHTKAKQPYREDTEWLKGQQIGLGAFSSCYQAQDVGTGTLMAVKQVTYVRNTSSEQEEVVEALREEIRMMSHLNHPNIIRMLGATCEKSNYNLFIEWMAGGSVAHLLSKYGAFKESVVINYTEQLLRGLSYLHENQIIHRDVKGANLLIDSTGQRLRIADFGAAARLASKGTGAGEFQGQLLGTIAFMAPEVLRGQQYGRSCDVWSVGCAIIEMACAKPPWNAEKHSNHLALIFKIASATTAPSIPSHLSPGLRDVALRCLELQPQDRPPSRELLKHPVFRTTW
Chain of UniProt Q13882 (Q13882 whole entry, looked up): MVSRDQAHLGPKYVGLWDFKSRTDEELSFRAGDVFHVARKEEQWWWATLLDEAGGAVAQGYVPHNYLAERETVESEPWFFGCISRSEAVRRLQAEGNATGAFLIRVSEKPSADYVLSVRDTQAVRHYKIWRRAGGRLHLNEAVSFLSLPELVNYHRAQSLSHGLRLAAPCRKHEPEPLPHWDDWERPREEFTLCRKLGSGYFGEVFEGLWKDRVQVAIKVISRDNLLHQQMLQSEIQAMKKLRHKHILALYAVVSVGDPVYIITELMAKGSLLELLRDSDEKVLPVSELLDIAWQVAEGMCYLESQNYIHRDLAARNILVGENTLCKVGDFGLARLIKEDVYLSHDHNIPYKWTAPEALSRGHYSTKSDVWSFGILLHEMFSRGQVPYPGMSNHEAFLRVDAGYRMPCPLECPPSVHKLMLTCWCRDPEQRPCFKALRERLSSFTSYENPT
Chain of UniProt P53355 (P53355 whole entry, looked up): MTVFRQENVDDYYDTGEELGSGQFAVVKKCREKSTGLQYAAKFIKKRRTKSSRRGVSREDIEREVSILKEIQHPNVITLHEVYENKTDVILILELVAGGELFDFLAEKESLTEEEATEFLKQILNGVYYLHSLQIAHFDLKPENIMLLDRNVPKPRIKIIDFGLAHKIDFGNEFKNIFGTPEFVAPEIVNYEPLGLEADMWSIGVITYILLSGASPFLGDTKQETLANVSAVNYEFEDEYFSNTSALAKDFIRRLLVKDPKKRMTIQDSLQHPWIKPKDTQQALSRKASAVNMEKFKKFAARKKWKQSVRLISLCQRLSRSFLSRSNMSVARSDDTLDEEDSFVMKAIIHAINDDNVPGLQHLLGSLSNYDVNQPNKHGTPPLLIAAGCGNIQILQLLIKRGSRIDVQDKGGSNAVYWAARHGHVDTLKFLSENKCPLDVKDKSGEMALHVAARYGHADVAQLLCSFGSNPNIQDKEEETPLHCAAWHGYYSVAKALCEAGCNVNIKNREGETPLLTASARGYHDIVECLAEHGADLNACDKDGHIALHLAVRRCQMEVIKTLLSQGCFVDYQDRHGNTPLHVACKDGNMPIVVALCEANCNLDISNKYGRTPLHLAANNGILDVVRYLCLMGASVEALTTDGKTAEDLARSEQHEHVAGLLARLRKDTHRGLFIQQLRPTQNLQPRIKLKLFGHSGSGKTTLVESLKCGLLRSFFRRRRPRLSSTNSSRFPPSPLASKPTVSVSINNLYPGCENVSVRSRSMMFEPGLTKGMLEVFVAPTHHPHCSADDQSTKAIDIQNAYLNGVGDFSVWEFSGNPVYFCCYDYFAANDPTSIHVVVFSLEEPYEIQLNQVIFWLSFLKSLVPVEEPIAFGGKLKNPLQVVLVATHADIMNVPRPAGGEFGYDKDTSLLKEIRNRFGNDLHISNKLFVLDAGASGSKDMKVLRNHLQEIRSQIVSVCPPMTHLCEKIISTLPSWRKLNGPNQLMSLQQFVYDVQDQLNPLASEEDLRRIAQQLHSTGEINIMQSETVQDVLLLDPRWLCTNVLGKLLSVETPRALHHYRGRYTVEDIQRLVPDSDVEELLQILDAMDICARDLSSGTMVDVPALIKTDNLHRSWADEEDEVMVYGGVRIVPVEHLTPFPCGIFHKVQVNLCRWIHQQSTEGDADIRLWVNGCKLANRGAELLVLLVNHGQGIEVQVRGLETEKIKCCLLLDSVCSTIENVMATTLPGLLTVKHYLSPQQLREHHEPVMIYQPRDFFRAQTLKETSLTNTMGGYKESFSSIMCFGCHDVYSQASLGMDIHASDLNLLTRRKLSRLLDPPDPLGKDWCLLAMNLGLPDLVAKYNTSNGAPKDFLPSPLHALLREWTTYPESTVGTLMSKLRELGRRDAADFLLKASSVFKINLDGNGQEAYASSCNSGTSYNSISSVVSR
Chain of UniProt O75716 (O75716 whole entry, looked up): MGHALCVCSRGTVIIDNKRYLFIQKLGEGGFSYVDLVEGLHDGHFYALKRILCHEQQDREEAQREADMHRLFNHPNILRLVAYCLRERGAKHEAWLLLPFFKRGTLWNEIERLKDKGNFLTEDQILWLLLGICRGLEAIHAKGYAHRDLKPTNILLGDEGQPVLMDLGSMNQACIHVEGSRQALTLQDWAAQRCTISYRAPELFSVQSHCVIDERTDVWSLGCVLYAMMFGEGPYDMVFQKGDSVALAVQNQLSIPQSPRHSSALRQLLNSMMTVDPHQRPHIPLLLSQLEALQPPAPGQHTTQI
Chain of UniProt O75582 (O75582 whole entry, looked up): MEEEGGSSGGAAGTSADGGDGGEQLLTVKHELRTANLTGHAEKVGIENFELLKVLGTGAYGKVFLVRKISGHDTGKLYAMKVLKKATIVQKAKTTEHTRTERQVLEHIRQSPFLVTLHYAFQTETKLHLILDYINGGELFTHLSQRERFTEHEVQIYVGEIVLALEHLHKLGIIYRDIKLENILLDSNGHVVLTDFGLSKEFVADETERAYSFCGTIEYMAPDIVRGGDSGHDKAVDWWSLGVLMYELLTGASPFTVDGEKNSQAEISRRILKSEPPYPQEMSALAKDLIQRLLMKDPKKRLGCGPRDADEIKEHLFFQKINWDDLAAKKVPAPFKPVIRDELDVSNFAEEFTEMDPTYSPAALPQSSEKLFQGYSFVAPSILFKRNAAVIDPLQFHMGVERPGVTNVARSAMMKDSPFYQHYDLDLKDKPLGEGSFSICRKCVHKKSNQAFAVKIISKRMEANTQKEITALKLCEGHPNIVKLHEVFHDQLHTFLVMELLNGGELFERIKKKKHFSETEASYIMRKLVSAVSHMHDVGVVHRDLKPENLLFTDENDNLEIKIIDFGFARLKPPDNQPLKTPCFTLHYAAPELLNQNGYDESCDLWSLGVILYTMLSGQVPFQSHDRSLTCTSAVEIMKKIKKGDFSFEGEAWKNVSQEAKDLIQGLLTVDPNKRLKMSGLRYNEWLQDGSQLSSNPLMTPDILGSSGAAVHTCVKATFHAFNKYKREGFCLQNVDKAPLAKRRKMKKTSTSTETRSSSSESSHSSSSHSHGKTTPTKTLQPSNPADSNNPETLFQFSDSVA

| Target | kinase activity remaining |
| --- | --- |
| LKB1 (UniProt Q15831) | 118% |
| Aurora A | 126% |
| p38 alpha MAPK | 94% |
| OSR1 (UniProt Q8TAX0) | 113% |
| MPSK1 (UniProt O75716) | 117% |
| PKC gamma | 118% |
| YES1 (UniProt P07947) | 112% |
| TSSK1 (UniProt Q9BXA7) | 97% |
| JNK2 (UniProt P45984) | 123% |
| S6K1 | 99% |
| PRK2 (UniProt Q16513) | 108% |
| STK33 (UniProt Q9BYT3) | 105% |
| ZAP70 (UniProt P43403) | 93% |
| MEKK1 (UniProt Q13233) | 102% |
| MSK1 (UniProt O75582) | 120% |
| GSK3 beta | 126% |
| PIM1 (UniProt P11309) | 93% |

| Target | kinase activity remaining |
| --- | --- |
| DAPK1 (UniProt P53355) | 103% |
| AMPK | 93% |
| MLK3 (UniProt Q16584) | 114% |
| PIM2 (UniProt Q9P1W9) | 103% |
| PKC zeta | 115% |
| JNK1 (UniProt P45983) | 96% |
| MARK4 (UniProt Q96L34) | 107% |
| TIE2 (UniProt Q02763) | 105% |
| PKB alpha (UniProt P31749) | 109% |
| EPH-B4 | 110% |
| BRK (UniProt Q13882) | 121% |
| PDK1 (UniProt Q15118) | 104% |
| PKC alpha | 101% |
| MST2 (UniProt Q13188) | 131% |
| BRSK1 (UniProt Q8TDC3) | 86% |
| SYK (UniProt P43405) | 94% |

Same assay, conditions: inhibitor concentration 1 µM

| Target | kinase activity remaining |
| --- | --- |
| LKB1 (UniProt Q15831) | 103% |
| Aurora A | 102% |
| p38 alpha MAPK | 94% |
| OSR1 (UniProt Q8TAX0) | 112% |
| MPSK1 (UniProt O75716) | 118% |
| PKC gamma | 110% |
| YES1 (UniProt P07947) | 89% |
| TSSK1 (UniProt Q9BXA7) | 85% |
| JNK2 (UniProt P45984) | 111% |
| S6K1 | 95% |
| PRK2 (UniProt Q16513) | 101% |
| STK33 (UniProt Q9BYT3) | 83% |
| ZAP70 (UniProt P43403) | 100% |
| MEKK1 (UniProt Q13233) | 109% |
| MSK1 (UniProt O75582) | 105% |
| GSK3 beta | 99% |
| PIM1 (UniProt P11309) | 58% |

| Target | kinase activity remaining |
| --- | --- |
| DAPK1 (UniProt P53355) | 62% |
| AMPK | 38% |
| MLK3 (UniProt Q16584) | 102% |
| PIM2 (UniProt Q9P1W9) | 103% |
| PKC zeta | 112% |
| JNK1 (UniProt P45983) | 93% |
| MARK4 (UniProt Q96L34) | 87% |
| TIE2 (UniProt Q02763) | 86% |
| PKB alpha (UniProt P31749) | 97% |
| EPH-B4 | 106% |
| BRK (UniProt Q13882) | 94% |
| PDK1 (UniProt Q15118) | 107% |
| PKC alpha | 113% |
| MST2 (UniProt Q13188) | 135% |
| BRSK1 (UniProt Q8TDC3) | 55% |
| SYK (UniProt P43405) | 98% |

Same assay, conditions: inhibitor concentration 10 µM

| Target | kinase activity remaining |
| --- | --- |
| LKB1 (UniProt Q15831) | 97% |
| Aurora A | 84% |
| p38 alpha MAPK | 83% |
| OSR1 (UniProt Q8TAX0) | 118% |
| MPSK1 (UniProt O75716) | 105% |
| PKC gamma | 101% |
| YES1 (UniProt P07947) | 55% |
| TSSK1 (UniProt Q9BXA7) | 89% |
| JNK2 (UniProt P45984) | 107% |
| S6K1 | 80% |
| PRK2 (UniProt Q16513) | 81% |
| STK33 (UniProt Q9BYT3) | 38% |
| ZAP70 (UniProt P43403) | 95% |
| MEKK1 (UniProt Q13233) | 109% |
| MSK1 (UniProt O75582) | 99% |
| GSK3 beta | 88% |
| PIM1 (UniProt P11309) | 17% |

| Target | kinase activity remaining |
| --- | --- |
| DAPK1 (UniProt P53355) | 15% |
| AMPK | 9% |
| MLK3 (UniProt Q16584) | 73% |
| PIM2 (UniProt Q9P1W9) | 66% |
| PKC zeta | 106% |
| JNK1 (UniProt P45983) | 92% |
| MARK4 (UniProt Q96L34) | 49% |
| TIE2 (UniProt Q02763) | 88% |
| PKB alpha (UniProt P31749) | 98% |
| EPH-B4 | 99% |
| BRK (UniProt Q13882) | 92% |
| PDK1 (UniProt Q15118) | 95% |
| PKC alpha | 90% |
| MST2 (UniProt Q13188) | 100% |
| BRSK1 (UniProt Q8TDC3) | 29% |
| SYK (UniProt P43405) | 82% |
